The results in this text go back to PubChem BioAssay (Tox21).

Test [1] in a line: qHTS assay to identify aromatase inhibitors - cell viability counter screen (AID 743084).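 Further: cells stimulated with testosterone during compound exposure; nearly all actives have a fitted effect of over 55% in size.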 A general note: qHTS replaces the single test concentration by a dilution series.
The target of test [2] is Aryl hydrocarbon receptor (Homo sapiens) (UniProt P35869). The experiment in a line: qHTS assay to identify small molecule that activate the aryl hydrocarbon receptor (AhR) signaling pathway (AID 743085). Further: nearly all actives have a fitted effect of over 15% in size. Further: potency means the concentration at half of the fitted maximal effect.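 On activation: HG2L7.5c1 human HepG2 liver cells with stably integrated DRE-driven firefly reporter; series mostly up to about 70 µM.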 The method, boiled down: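 HepG2 cells (HG2L7.5c1) stably carrying a firefly luciferase reporter driven by 20 dioxin responsive elements were exposed to compound for 24 h at 37C after a 5 h settling period; luminescence rise (ONE-Glo) indicated activation.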
Aryl hydrocarbon receptor (Homo sapiens), sequence (P35869 whole entry, looked up): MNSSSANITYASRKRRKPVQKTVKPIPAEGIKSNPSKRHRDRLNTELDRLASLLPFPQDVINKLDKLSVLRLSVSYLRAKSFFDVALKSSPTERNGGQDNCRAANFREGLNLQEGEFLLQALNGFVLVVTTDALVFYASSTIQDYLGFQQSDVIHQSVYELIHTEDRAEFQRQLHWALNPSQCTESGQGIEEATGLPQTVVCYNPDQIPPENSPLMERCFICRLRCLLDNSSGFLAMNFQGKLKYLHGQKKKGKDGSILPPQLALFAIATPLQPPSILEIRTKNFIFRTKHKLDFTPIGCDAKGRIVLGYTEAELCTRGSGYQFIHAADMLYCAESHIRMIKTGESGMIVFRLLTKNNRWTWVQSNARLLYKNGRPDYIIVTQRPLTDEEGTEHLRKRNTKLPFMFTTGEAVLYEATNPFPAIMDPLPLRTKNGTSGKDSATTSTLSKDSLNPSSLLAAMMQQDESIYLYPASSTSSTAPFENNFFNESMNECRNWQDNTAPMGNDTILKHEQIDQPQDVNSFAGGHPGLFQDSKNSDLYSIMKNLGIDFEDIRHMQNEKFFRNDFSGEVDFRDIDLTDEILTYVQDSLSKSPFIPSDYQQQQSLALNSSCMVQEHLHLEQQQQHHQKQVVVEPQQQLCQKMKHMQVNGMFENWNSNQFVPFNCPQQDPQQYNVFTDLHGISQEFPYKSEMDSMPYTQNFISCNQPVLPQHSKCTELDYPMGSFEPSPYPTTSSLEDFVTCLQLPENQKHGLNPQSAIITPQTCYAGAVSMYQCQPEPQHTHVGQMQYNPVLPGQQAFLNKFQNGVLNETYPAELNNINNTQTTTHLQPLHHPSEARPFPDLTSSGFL

Test [3] is described as follows: qHTS assay to identify small molecule that activate the aryl hydrocarbon receptor (AhR) signaling pathway - cell viability counter screen (AID 743086).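 Further: HepG2 liver cells carrying the AhR DRE luciferase reporter; series mostly up to about 70 µM; nearly all actives have a fitted effect of over 45% in size.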 The method in brief: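 HepG2-AhR-luc (HG2L7.5c1) cells, 4000/well, treated 24 h at 37 C with compound; viability measured as CellTiter-Fluor fluorescence after 30 min in the same wells as the luciferase read.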
In test [4] the target is Peroxisome proliferator-activated receptor gamma (Homo sapiens) (UniProt P37231). As to the kind of experiment: qHTS assay to identify small molecule agonists of the peroxisome proliferator-activated receptor gamma (PPARg) signaling pathway (AID 743094; active means well fitted activation curve with a large enough effect in the signal ratio in the repeat runs, not every such curve was filed as active; the % refers to the signal ratio). The method in brief:
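Stably transfected HEK293H cells (GeneBLAzer PPARg UAS-bla) were incubated with test substances for 17 h at 37C after a 5 h pre-incubation; beta-lactamase activity was then detected by FRET substrate fluorescence.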

Test [5] shares this target. As to the kind of experiment: qHTS assay to identify small molecule antagonists of the peroxisome proliferator-activated receptor gamma (PPARg) signaling pathway (AID 743191; calls by dose curve; further: series mostly up to about 63 µM; nearly all actives have a fitted effect of over 30% in size). The method, boiled down:
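GeneBLAzer PPARg UAS-bla HEK293H cells, 5 h post-plating, exposed to compounds 17 h at 37C. LiveBLAzer B/G FRET substrate added for 1 h at room temperature; beta-lactamase reporter read by fluorescence intensity.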

A short description of test [6]: qHTS assay for small molecule agonists of the antioxidant response element (ARE) signaling pathway (AID 743202; active means well fitted activation curve with a large enough effect in the signal ratio in the repeat runs, not every such curve was filed as active; the % refers to the signal ratio). The method in brief: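 Agonist mode reporter screen: HepG2 cells with ARE-controlled beta-lactamase are incubated with test compounds for 16 h at 37 C, and beta-lactamase activity is measured as fluorescence of cleaved B/G FRET substrate.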
Test [7] can be described thus: qHTS assay for small molecule agonists of the antioxidant response element (ARE) signaling pathway - cell viability counter screen (AID 743203; calls by dose curve; further: nearly all actives have a fitted effect of over 55% in size). The method, boiled down:
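Cells (ARE-bla HepG2, 2,000/well) receive DMSO-dissolved compounds after a 5 hrs rest. Plates incubate 16 hrs at 37C/5% CO2. CellTiter-Glo luminescence is then recorded after 30 min at room temperature.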

A short description of test [8]: qHTS assay for small molecule activators of the heat shock response signaling pathway - cell viability counter screen (AID 743209). Further: nearly all actives have a fitted effect of over 50% in size. The method in brief: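 Quantitative HTS format, Tox21 10K library. HeLa cells carrying an HSE-driven beta-lactamase reporter were treated 5 h at 37 C, then assessed for viability by CellTiter-Glo luminescence.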
Test [9] in a line: qHTS assay for small molecule activators of the heat shock response signaling pathway (AID 743210; active means well fitted activation curve with a large enough effect in the signal ratio in the repeat runs, with a control signal flat, not every such curve was filed as active; the % refers to the signal ratio; further: series mostly up to about 63 µM). The method, boiled down:
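Quantitative high-throughput format using an engineered HeLa line in which heat shock response elements drive beta-lactamase; after 5 h with compound, cells received a B/G FRET substrate and fluorescence was read.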

A short description of test [10]: qHTS assay to identify small molecule agonists of the peroxisome proliferator-activated receptor delta (PPARd) signaling pathway - cell viability counter screen (AID 743211). Further: nearly all actives have a fitted effect of over 55% in size. The method in brief: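 PPARd-bla HEK293H cells (UAS-beta-lactamase reporter) were treated with compounds for 17 h at 37 C. Viability was then read in the same wells by CellTiter-Glo luminescence after 30 min at room temperature.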

Test [11] deals with Peroxisome proliferator-activated receptor delta (Homo sapiens) (UniProt Q03181). The experiment in a line: qHTS assay to identify small molecule agonists of the peroxisome proliferator-activated receptor delta (PPARd) signaling pathway (AID 743212; calls by dose curve). The method, boiled down:
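Quantitative high-throughput agonist screen in a HEK293H beta-lactamase reporter line under UAS control. Compounds in DMSO, at 37 C. Fluorescence read after 2 h with FRET substrate at room temperature.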

Test [12] is described as follows: qHTS assay to identify small molecule antagonists of the peroxisome proliferator-activated receptor delta (PPARd) signaling pathway - cell viability counter screen (AID 743213). Further: nearly all actives have a fitted effect of over 50% in size. The method in brief:
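CellTiter-Glo was added to PPARd-bla HEK293H wells following 17 h compound treatment in the presence of 300 nM L165041. Luminescence was recorded after 30 min at room temperature.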

Test [13] addresses Peroxisome proliferator-activated receptor delta (Homo sapiens) (UniProt Q03181). The experiment in a line: qHTS assay to identify small molecule antagonists of the peroxisome proliferator-activated receptor delta (PPARd) signaling pathway (AID 743215; active means well fitted inhibition curve with a large enough effect in the signal ratio in the repeat runs, not every such curve was filed as active; the % refers to the signal ratio;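 further: cells stimulated with agonist L165041 at 300 nM final during compound exposure; series mostly up to about 62 µM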). The method, boiled down: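 Antagonist-mode beta-lactamase reporter screen: HEK293H cells with UAS-bla under PPARd control, stimulated by 300 nM L165041 (final) alongside test compound for 17 h at 37 C, then FRET fluorescence after 2 h substrate incubation.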

The target in test [14] is Bile acid receptor (Homo sapiens) (UniProt Q96RI1). The experiment in a line: qHTS assay to identify small molecule antagonists of the farnesoid-X-receptor (FXR) signaling pathway (AID 743217; active means well fitted inhibition curve with a large enough effect in the signal ratio in the repeat runs, not every such curve was filed as active; the % refers to the signal ratio). The method in brief: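 Beta-lactamase reporter under UAS control in HEK 293T cells; compound exposure 16 h at 37 °C in the presence of chenodeoxycholic acid (50 uM final); signal from B/G FRET substrate after 2 h at room temperature.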
Bile acid receptor (Homo sapiens), sequence (Q96RI1 whole entry, looked up): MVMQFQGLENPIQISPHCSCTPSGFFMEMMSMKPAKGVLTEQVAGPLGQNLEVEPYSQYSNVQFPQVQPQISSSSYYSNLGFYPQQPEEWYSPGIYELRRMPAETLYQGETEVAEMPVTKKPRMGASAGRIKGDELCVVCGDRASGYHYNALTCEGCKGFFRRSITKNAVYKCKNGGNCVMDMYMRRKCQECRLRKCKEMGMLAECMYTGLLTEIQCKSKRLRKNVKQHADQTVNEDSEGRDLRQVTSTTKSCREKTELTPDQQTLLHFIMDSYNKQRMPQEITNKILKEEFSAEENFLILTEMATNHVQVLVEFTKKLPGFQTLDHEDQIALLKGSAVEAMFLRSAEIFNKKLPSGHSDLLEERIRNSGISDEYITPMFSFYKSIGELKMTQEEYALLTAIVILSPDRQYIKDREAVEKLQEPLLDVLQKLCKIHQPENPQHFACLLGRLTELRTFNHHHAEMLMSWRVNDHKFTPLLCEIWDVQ

Test [15] is described as follows: qHTS assay to identify small molecule agonists of the farnesoid-X-receptor (FXR) signaling pathway - cell viability counter screen (AID 743218). Further: nearly all actives have a fitted effect of over 45% in size. The method in brief:
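In GeneBLAzer FXR-UAS-bla HEK 293T cells, compounds act for 16 h at 37 C. Cell viability is then scored in the reporter wells by CellTiter-Glo, 30 min at RT, luminescence.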

Test [16] concerns the target Bile acid receptor (Homo sapiens) (UniProt Q96RI1). As to the kind of experiment: qHTS assay to identify small molecule agonists of the farnesoid-X-receptor (FXR) signaling pathway (AID 743220; active means well fitted activation curve with a large enough effect in the signal ratio in the repeat runs, not every such curve was filed as active; the % refers to the signal ratio). The method, boiled down: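 Beta-lactamase reporter under UAS control in GeneBLAzer FXR HEK 293T cells (5000/well) measured with LiveBLAzer FRET substrate after 2 h at room temperature. Compound exposure lasted 16 h at 37C.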

Test [17] can be described thus: qHTS assay to identify small molecule antagonists of the farnesoid-X-receptor (FXR) signaling pathway - cell viability counter screen (AID 743221; active means well fitted cell-killing curve with a large enough effect in the repeat runs, not every such curve was filed as active; further: nearly all actives have a fitted effect of over 50% in size). The method in brief: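 FXR-UAS-bla HEK 293T cells were treated with test compounds plus chenodeoxycholic acid (50 uM final) for 16 h at 37 C. Cell viability in the same wells was then read as CellTiter-Glo luminescence after 30 min at room temperature.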

The target in test [18] is Vitamin D3 receptor (Homo sapiens) (UniProt P11473). As to the kind of experiment: qHTS assay to identify small molecule agonists of the vitamin D receptor (VDR) signaling pathway (AID 743222; calls by dose curve). The method in brief:
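Agonist activity measured in VDR-bla reporter cells. Exposure 16 h, 37C, 5% CO2; detection by B/G FRET substrate, 2 h RT.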

For test [19] the target is unchanged. The experiment in a line: qHTS assay to identify small molecule antagonists of the vitamin D receptor (VDR) signaling pathway (AID 743223; active means well fitted inhibition curve with a large enough effect in the signal ratio in the repeat runs, not every such curve was filed as active; the % refers to the signal ratio). The method, boiled down:
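VDR-bla cells were plated, incubated 4 h at 37C, then given compound and 1alpha,25-dihydroxyvitamin D3 (3 nM final). After 16 h at 37C, LiveBLAzer B/G FRET substrate was added for 2 h at room temperature and fluorescence read.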

A short description of test [20]: qHTS assay to identify small molecule antagonists of the peroxisome proliferator-activated receptor gamma (PPARg) signaling pathway - cell viability counter screen (AID 743194). Further: nearly all actives have a fitted effect of over 55% in size. The method in brief: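 Cytotoxicity counter screen in PPARg-bla HEK293H cells, same wells as reporter assay. Compounds plus 50 nM rosiglitazone (final) for 17 h at 37 C, then viability read by CellTiter-Glo luminescence.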

Inconclusive results are not listed. More than one record can exist for a structure, and the calls need not agree. The source made the active and inactive calls. Unless noted, the call rests on the fitted dose curve; in most records, active means well fitted curve in the direction sought with a large enough effect in the repeat runs; inconclusive means weak or mixed curves; inactive means no such curve, though single readings can be large; an effect the other way counts as inactive or inconclusive.
On the % scale 0 is the no-effect control and ±100 the full control effect.

Peroxisome proliferator-activated receptor delta (Homo sapiens), sequence (Q03181 whole entry, looked up): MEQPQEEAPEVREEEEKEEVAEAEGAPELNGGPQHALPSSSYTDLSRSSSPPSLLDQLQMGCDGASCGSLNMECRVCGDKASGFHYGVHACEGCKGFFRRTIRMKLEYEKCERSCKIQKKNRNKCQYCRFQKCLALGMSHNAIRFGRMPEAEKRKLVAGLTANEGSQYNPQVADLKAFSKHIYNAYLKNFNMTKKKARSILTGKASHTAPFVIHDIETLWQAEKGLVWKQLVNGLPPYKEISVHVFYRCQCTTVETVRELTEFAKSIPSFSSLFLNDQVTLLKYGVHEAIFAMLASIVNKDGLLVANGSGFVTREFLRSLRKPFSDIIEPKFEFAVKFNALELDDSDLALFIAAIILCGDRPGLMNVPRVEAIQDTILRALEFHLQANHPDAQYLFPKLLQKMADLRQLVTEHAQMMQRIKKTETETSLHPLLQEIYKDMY
Peroxisome proliferator-activated receptor gamma (Homo sapiens), sequence (P37231 whole entry, looked up): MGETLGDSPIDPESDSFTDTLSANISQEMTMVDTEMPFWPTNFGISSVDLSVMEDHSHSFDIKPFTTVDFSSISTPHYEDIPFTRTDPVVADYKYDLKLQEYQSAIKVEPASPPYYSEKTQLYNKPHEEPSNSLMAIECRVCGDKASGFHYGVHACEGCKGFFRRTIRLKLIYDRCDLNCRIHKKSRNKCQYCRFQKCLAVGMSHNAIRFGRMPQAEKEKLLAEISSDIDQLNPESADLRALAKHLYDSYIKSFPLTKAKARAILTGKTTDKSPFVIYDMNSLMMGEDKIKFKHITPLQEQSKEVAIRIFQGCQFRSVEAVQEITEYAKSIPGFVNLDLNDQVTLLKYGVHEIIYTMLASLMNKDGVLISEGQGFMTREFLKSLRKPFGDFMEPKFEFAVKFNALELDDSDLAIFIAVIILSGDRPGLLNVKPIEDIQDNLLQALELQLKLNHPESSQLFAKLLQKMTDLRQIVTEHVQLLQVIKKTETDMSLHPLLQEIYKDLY
Vitamin D3 receptor (Homo sapiens), sequence (P11473 whole entry, looked up): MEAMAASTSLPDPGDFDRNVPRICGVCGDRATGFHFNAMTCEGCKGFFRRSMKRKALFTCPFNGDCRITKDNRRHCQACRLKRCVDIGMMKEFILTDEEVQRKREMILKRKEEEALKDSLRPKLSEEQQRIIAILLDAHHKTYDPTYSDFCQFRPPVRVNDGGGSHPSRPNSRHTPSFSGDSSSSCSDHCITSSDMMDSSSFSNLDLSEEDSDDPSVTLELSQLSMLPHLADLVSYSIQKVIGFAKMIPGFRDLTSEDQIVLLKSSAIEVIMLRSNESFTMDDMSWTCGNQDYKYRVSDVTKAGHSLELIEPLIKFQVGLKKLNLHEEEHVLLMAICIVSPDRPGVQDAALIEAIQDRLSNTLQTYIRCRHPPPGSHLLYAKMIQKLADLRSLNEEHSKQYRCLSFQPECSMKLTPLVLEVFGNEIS

With `CCCCCCCCCCCc1ccccc1`, the Potency entry in [1], in [2], in test [3], in test [4], in test [5] and in test [6] was “inactive” throughout. The Potency result in test [7], in [8], in test [9], in [10], in test [11] and in test [12] was “inactive” each time. Moreover, the Potency result in [13], in test [14], in test [15], in test [16], in test [17] and in [18] was “inactive” in each case. For the same molecule, in [19], the result was inactive.

`CCOC(=O)C1=C[C@]2(CC)CCCN3CCc4c(n1c1ccccc41)[C@@H]32`: the Potency entry in [1], in [3], in test [4], in [5], in test [20] and in test [6] was “inactive” each time. Moreover, the Potency result in test [7], in test [8] and in test [18] was “inactive” in each case. In test [2], the Potency was 11.9 µM (active) and inactive.

Consider `C/C=C/C(=O)CC`, for which the Potency entry in [1], in test [2], in test [3] and in test [4] was “inactive” in each case. The ratio activity, negative = inhibition in test [5] is 6.72% [at 13.2 µM] (inactive); in test [13] it was 2.27% [at 13.7 µM] (inactive). The activation in test [6] is -1.61% [at 18.1 µM] (inactive); in test [9], -0.278% [at 13.2 µM] (inactive). Besides, the viability change, negative = cytotoxic in [7] is 0.863% [at 18.1 µM] (inactive); in [12], 3.59% [at 13.7 µM] (inactive); in test [15], 6.33% [at 13.2 µM] (inactive). Moreover, the activity change, negative = cytotoxicity was 2.01% [at 13.2 µM] (inactive) in test [8] and 2.34% [at 13.2 µM] (inactive) in test [10].

In the case of `CC(=O)c1ccc2c(c1)N(CCCN1CCC(CCO)CC1)c1ccccc1S2`, the Potency result in test [1], in test [2], in [3], in test [4], in [5] and in [6] was “inactive” each time.

With `CCCCNc1ccc(C(=O)OCCOCCOCCOCCOCCOCCOCCOCCOCCOC)cc1`, the Potency entry in test [1], in test [2], in [3], in test [4], in test [5] and in test [20] was “inactive” each time. Also, the Potency entry in [7], in test [8], in test [9], in test [11], in test [12] and in test [15] was “inactive” each time. In addition, the Potency entry in [16], in test [17] and in test [18] was “inactive” in each case. In [19], the molecule was called inactive.

Consider `CC(COCCO)OCCO` (stereo not drawn), for which the Potency entry in [1], in test [2], in [3], in test [4], in test [5] and in test [7] was “inactive” each time. In addition, the Potency entry in [8], in test [9], in [10], in test [12], in [14] and in test [16] was “inactive” each time. The Potency entry in test [17] and in test [18] was “inactive” throughout. The molecule was called inactive in test [19].

On to `O=C(NCCO[N+](=O)[O-])c1cccnc1`, for which the Potency result in test [1], in test [2], in test [3], in [4], in test [5] and in test [20] was “inactive” in each case. Further, the Potency result in test [6], in test [7], in test [9], in test [12], in test [13] and in test [17] was “inactive” in each case. In addition, the Potency result in test [18] was “inactive”. The result in test [19] was inactive.

In the case of `C[C@H]1C[C@H]2[C@@H]3CCC4=CC(=O)C=C[C@]4(C)[C@@]3(Cl)[C@@H](O)C[C@]2(C)[C@@]1(O)C(=O)CO`, the Potency entry in [1], in [2], in test [3], in test [4], in [5] and in [6] was “inactive” in each case. Further, the Potency entry in test [7], in test [8], in [9], in test [10], in test [11] and in test [13] was “inactive” in each case. The Potency entry in [15] and in test [18] was “inactive” throughout. Besides, the call in [19] was inactive.

For `CCOc1ccc(N)c([N+](=O)[O-])c1`, the Potency entry in test [1], in [2], in [3], in [4], in test [5] and in test [20] was “inactive” throughout. Further, the Potency entry in [7], in [8], in test [9], in test [10], in [13] and in [15] was “inactive” throughout. Also, the Potency entry in test [17] and in test [18] was “inactive” throughout. In addition, the outcome in [19] was inactive.
